Results as given in PubChem BioAssay AID485313 (National Center for Advancing Translational Sciences (NCATS), 2010).
In all, about 320,000 compounds went through this assay and about 7,600 (2.4%) were called active. Roughly 3% stayed inconclusive and do not appear here. The sample as a whole holds a higher share of actives than the screen did. Unmarked numbers belong to inactive results. Calls come from the whole dose curve; as a rule, active = well fitted activation curve with a large enough effect; inconclusive = small, poorly fitted or top-dose-only effect; inactive = no such curve, though single readings can be large or run the other way.

assay: qHTS Assay for NPC1 Promoter Activators; details: Huh7 NPC1 promoter luciferase reporter, 24 h; series mostly up to 9.22 µM; activation: at the top concentration; note: nearly all actives have a fitted effect of over 60% in size;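 for activation: reporter is driven by a mutant NPC1 promoter; % of control where 0% means no effect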
Summary of the method: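 Huh7 reporter cells (NPC1 promoter driving luciferase) are dosed with compound for 24 h at 37 °C, 5% CO2; luciferase detection reagent is then added and luminescence measured after 10 min at ambient temperature.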
Potency is the fitted concentration of half-maximal effect.

Compound | activation [%] | Potency
CC(=O)c1ccc(N2CCN(C(=O)CCc3ccccc3)CC2)cc1 | -1.38 | 
O=C(NCc1cccs1)c1ccc2c(c1)ncn2C1CCCC1 |  | 3550 nM (active)
O=c1c2ccccc2ccc2ccc(P(=O)(O)O)cc12 | -2.15 | 
COc1cccc(OCCOc2cccc(/C=N/n3cnnc3)c2)c1 |  | 3980 nM (active)
c1ccc(-n2ncc3c2ncn2c(C4CCCCC4)nnc32)cc1 |  | 3980 nM (active)
O=C(Cn1c2[n+](c3ccc(C(F)(F)F)cc31)CCCCC2)Nc1c(F)cccc1F | -5.85 | 
COc1cccc(C(=O)NCCSc2ccc(Br)cc2)c1 | -7.75 | 
Cc1ccc(NC(=O)CCCNC(=O)c2ccc(Cl)cc2)cc1S(=O)(=O)N1CCOCC1 | 0.719 | 
CCn1c(SCC(=O)Nc2ccc3c(c2)OCCO3)nnc1-c1ccncc1 | -7.41 | 
COc1ccc(OC)c(S(=O)(=O)n2c([N+](=O)[O-])cnc2C)c1 | 0.779 | 
CCn1nc(C(=O)NNC(=O)C2CSC3(C)CCC(=O)N23)c2ccccc2c1=O (stereo not drawn) | -1.9 | 
Cc1ccc(C(=O)Nc2nnc(-c3cccs3)s2)cc1C |  | 4470 nM (active)
Cc1nc2cc(NC(=O)NC3CC3)ccc2n1C | 7.08 | 
CCC(=O)Nc1ccc2c(c1)nc(CCN1CCN(c3ccccn3)CC1)n2C | -10.8 | 
COc1ccc(Cl)cc1NC(=O)CN(C)CC(=O)Nc1ccc2c(c1)OCO2 | -2.45 | 
O=C(Nc1nnc(-c2ccccc2F)s1)c1ccccc1F |  | 1580 nM (active)
COc1ccc(C(=O)NNC(=O)c2cnccn2)cc1[N+](=O)[O-] | 0.689 | 
Cc1ccnc(NC(=O)CCCOc2ccccc2)c1 | -5.09 | 
COC(=O)CNS(=O)(=O)c1ccc(Cc2ccc(S(=O)(=O)NCC(=O)OC)cc2)cc1 |  | 631 nM (active)
COc1ccc(OC)c(/C=C/C(=O)OCC(=O)Nc2ccc3c(c2)OCCO3)c1 | -4.86 | 
COc1ccc(-c2cc(C(=O)NCCCN3CCCC3=O)c3ccccc3n2)cc1OC | -0.607 | 
COc1ccc(-c2cc(C(F)(F)F)nc(NCc3cccnc3)n2)cc1 | 1.94 | 
Cc1ccc(-n2cc3ccc([N+](=O)[O-])cc3n2)cc1 |  | 794 nM (active)

Compound | activation [%] | Potency
COC(=O)CNS(=O)(=O)c1ccc(OC)cc1 | -0.291 | 
CSc1ccc(Cl)c(C(=O)OCC(=O)N2CCNC2=O)c1 | -0.987 | 
O=C(COc1cccc(-n2cnnn2)c1)NCCC1=CCCCC1 | -1.1 | 
O=C(Nc1ccc2oc(-c3ccccc3F)nc2c1)c1ccco1 |  | 1580 nM (active)
O=C(/C=C/c1ccccc1[N+](=O)[O-])OCC(=O)N1CCCC1 | 10.4 | 
CC(=O)NC12CC3CC(C1)CC(C(=O)N1CCN(C(=O)c4ccco4)CC1)(C3)C2 | 0.551 | 
COc1ccc(S(=O)(=O)N2CCOCC2)cc1NC(=O)c1ccc(OCC(C)C)c(OC)c1 | -2.86 | 
CC(=O)Nc1ccc(NC(=O)CCN2C(=O)C3CC=CCC3C2=O)cc1 (stereo not drawn) | 0.165 | 
COc1ccc(-c2nnc(SCC(=O)c3cccs3)o2)c(OC)c1 |  | 2240 nM (active)
Cc1c(C(=O)NNC(=O)c2ccncc2)oc2ccccc12 | 9.11 | 
CC(C)(C)OC(=O)Nc1ccc([C@@H](NC(=O)OC(C)(C)C)C(=O)OC(C)(C)C)cc1 | -4.8 | 
CN(CCOc1ccccc1)C(=O)c1cc(COc2c(F)cccc2F)on1 | -0.673 | 
CCc1nnc(NC(=O)c2cc(S(=O)(=O)N3CCCCC3)ccc2C)s1 | -2.65 | 
CC1(C)CC(=O)C=C(c2cccc3c2Oc2ccccc2S3)C1 | 0.0234 | 
CN(Cc1ccccc1)C(=O)c1ccc(COc2ccccc2)cc1 |  | inactive
O=C(C1CC(=O)N(C2CCCC2)C1)N1CCN(c2cccc(C(F)(F)F)c2)CC1 (stereo not drawn) | -3.05 | 
Cc1cccc(-c2nc(Nc3ccc(O)cc3)c3ccccc3n2)c1 | -1.56 | 
C=CCN(CC=C)S(=O)(=O)c1ccc(C(=O)Nc2sc3c(c2C(N)=O)CCCCC3)cc1 | -8.3 | 
Cc1cc(Cl)ccc1OCc1nc(-c2ccncc2)no1 |  | 2820 nM (active)
CCCCNC(=O)OC(C)CNC(=O)OC (stereo not drawn) | -1.68 | 
CC(=O)c1sc(NC(=O)CCCOc2ccccc2C)nc1C | 0.721 | 
CC(=O)c1c(C)[nH]c(C(=O)COc2ccc3c(C)cc(=O)oc3c2)c1C | -17.6 | 
CCOc1ccc2nc(C(=O)N3CCCC(C)C3)sc2c1 (stereo not drawn) |  | 2000 nM (active)

Compound | activation [%] | Potency
COc1ccc([C@H]2CC(=O)C=C(c3ccc(OC(F)(F)F)cc3)C2)cc1OC | -9.62 | 
CCCCOC(=O)c1[nH]c(C)c(C(=O)OC)c1C |  | 2820 nM (active)
CCOc1ccc(C(=O)CCC(=O)NC2=NCCS2)cc1 | -0.182 | 
O=C(Nc1cc(C(F)(F)F)ccc1Cl)C(=O)N1CCCCC1 | 2.14 | 
N#Cc1c(NC(=O)C2CC(Cl)=CCC2C(=O)O)sc2c1CCCCC2 (stereo not drawn) | 0.669 | 
CCN(CC)CCCNC(=O)COc1ccc2oc3c(c2c1)CCCC3 | -11.7 | 
COc1ccc(CNC(=O)COC(=O)c2c(C)nn(-c3ccccc3)c2C)cc1OC | -2.19 | 
O=[N+]([O-])c1ccc2c(c1)Nc1nc3ccccc3nc1N2 | -0.0231 | 
COc1ccc(S(=O)(=O)N2CCN(CC(=O)NCC3(N4CCOCC4)CCCCC3)CC2)cc1 | -1.5 | 
CNS(=O)(=O)c1cccc(C(=O)OCC(=O)N2c3ccccc3NC(=O)C2(C)C)c1 | -0.887 | 
O=C(O)CSc1ccc(S(=O)(=O)N2CCCC2)cn1 | -3.11 | 
CN(C(=O)c1ccccn1)c1nnc(-c2ccccn2)s1 |  | 2510 nM (active)
Cc1ccc(CN2CC(C(=O)N3CCN(S(=O)(=O)c4ccccc4)CC3)CC2=O)cc1 (stereo not drawn) | 0.0419 | 
CC(=O)Nc1cccc(-c2cnc3ccccc3n2)c1 |  | 2820 nM (active)
CCc1sc(C(=O)N2CCN(CC(=O)Nc3cccc(F)c3)CC2)cc1C | -2.76 | 
CC(=O)c1ccc2c(c1)OCCOCCOc1ccc(C(C)=O)cc1OCCOCCO2 | -10.2 | 
Cc1sc(NC(=O)c2ccc3ncsc3c2)c(C(N)=O)c1C |  | 1580 nM (active)
CCCc1ccc(OCCNC(=O)c2ccccc2Br)cc1 | 11 | 
CSCCC(NC(=O)COc1ccccc1)C(=O)N(C)CC(=O)Nc1ccc(C)cc1 (stereo not drawn) | -2.11 | 
CCNC(=O)N1CCN(S(=O)(=O)c2ccc3c(c2)OCCCO3)CC1 | 5.22 | 
O=C(COC(=O)CNC(=O)C1CCCCC1)NCc1ccccc1 | -6.72 | 
O=C(/C=C\c1ccc2c(c1)OCO2)NC1(C(=O)Nc2ccc3c(c2)OCCO3)CCCCC1 | 0.617 | 
